PKM2 activator – qHTS Assay for Activators of Human Muscle isoform 2 Pyruvate Kinase; Pyruvate kinase PKM (Homo sapiens), P14618; purified PKM2, Kinase-Glo ATP luminescence, activation; response scale: 0% is enzyme alone, no compound; Potency, µM (highest dose often 57.5 µM), most hits filed as activators; hit rate 0.34% among 260,000; note: nearly all actives have a fitted effect of over 55% in size
Target sequence (P14618 whole entry, looked up, canonical isoform): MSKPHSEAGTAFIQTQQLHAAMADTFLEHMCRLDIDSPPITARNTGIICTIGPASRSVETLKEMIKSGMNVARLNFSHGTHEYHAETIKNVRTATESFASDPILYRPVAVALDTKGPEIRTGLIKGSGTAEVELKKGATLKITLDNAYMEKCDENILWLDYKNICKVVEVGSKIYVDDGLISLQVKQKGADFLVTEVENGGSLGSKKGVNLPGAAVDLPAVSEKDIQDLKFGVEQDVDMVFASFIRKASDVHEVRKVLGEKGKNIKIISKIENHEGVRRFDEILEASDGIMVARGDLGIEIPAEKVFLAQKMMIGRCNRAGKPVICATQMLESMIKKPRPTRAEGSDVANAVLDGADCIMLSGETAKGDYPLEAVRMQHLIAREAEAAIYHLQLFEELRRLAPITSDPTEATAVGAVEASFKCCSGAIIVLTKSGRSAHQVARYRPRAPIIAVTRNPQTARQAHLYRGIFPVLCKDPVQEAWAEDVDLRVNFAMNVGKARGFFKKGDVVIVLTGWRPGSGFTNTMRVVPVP
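hPK-M2, >95% pure; 0.1 mM ADP / 0.5 mM PEP final; imidazole pH7.2 buffer w/ 7 mM MgCl2, 50 mM KCl; 1 h RT; Kinase-Glo lum. Intermediate enzyme activity for dual inhibitor/activator qHTS.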
JMJD2E inh – qHTS Assay for Inhibitors of Human Jumonji Domain Containing 2E (JMJD2E); hit rate 1.6% among 230,000; AID 2147, 2009; Potency, µM (series often up to 57.1 µM), most hits filed as inhibitors; JMJD2E catalytic domain, FDH-coupled NADH fluorescence (FDH is formaldehyde dehydrogenase); note: nearly all actives have a fitted effect of over 50% in size
APEX1 inh – qHTS Assay for Inhibitors of the Human Apurinic/apyrimidinic Endonuclease 1 (APE1); DNA repair nuclease/redox regulator APEX1 (Homo sapiens), P27695; recombinant APE1, TAMRA/BHQ-2 abasic DNA cleavage fluorescence; Potency, µM (titrated, usually from 65.8 µM), usual class: inhibitors; hit rate 0.35% among 350,000; AID 2517, 2012; note: nearly all actives have a fitted effect of over 55% in size
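APE1 at 0.75 nM preincubated 15 min at room temperature with compound. Reaction then started with 50 nM double-stranded THF-abasic substrate labelled with TAMRA/BHQ-2, and 525/598 nm fluorescence read kinetically. Activity taken as third-minus-first read difference, normalized to DMSO and NSC13755 controls.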
BLM helicase inh – qHTS Assay for Inhibitors of Bloom's syndrome helicase (BLM). hit rate 0.2% among 350,000. RecQ-like DNA helicase BLM (Homo sapiens), P54132. recombinant BLM DNA unwinding, fluorescence dequenching. Potency, µM (doses to about 56.1 µM), usual class: inhibitors; note: nearly all actives have a fitted effect of over 35% in size
RECQ1 inh – qHTS Assay for Inhibitors of RecQ-Like Dna Helicase 1 (RECQ1); RECQ1 DNA unwinding, red fluorescence kinetic read; Potency, µM (doses to about 57.3 µM), most hits filed as inhibitors; hit rate 0.54% among 240,000; AID 2549, 2010; note: nearly all actives have a fitted effect of over 30% in size
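50 nM RECQ1T1 preincubated 15 min with compound in Tris pH 8.0 buffer with MgCl2, DTT, Tween-20 and 2.5 ug/ml poly(dI-dC); started with 200 nM TAMRA/BHQ-2 forked duplex and 2 mM ATP. Unwinding read as fluorescence (525/598 nm), two reads 2 h apart.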
Hits are given with their value; 0 = inactive; ? = inconclusive; - = not tested or not shown; ! = not confirmed by another sample; [ ] = dose if it differs, or a comment. The sample as a whole holds a higher share of hits than the screen did. Unless noted, calls come from the whole dose curve; as a rule, active = well fitted curve in the direction sought with a large enough effect; inconclusive = small, poorly fitted or top-dose-only effect, or another doubt; inactive = no such curve, though single readings can be large; an effect the other way counts as inactive or inconclusive.

SMILES | PKM2 activator | JMJD2E inh | APEX1 inh | BLM helicase inh | RECQ1 inh
CC[N+](=O)[O-] | - | - | 0 | - | 0
[O-][Cl+]O | - | - | 0 | - | 0
Cc1cc(/C=C2\C(=O)NC(=O)N(c3cccc(F)c3)C2=O)c(C)n1-c1ccc(C(=O)O)c(Cl)c1 | 0[11.5 µM] | - | 0 | 0 | -
Cc1ccccc1CN1CCNCC1 | 0 | 0 | 0 | 0 | 0
NCC[C@H](O)C(=O)N[C@@H]1C[C@H](N)[C@@H](O[C@H]2O[C@H](CN)[C@@H](O)[C@H](O)[C@H]2N)[C@H](O[C@@H]2O[C@H](CO)[C@@H](O)[C@H]2O)[C@H]1O | - | - | 0 | - | -
Cc1cc(/C=C2\C(=O)NC(=O)N(Cc3ccccc3)C2=O)c(C)n1-c1ccc(Cl)c(C(=O)O)c1 | 0 | ? | ? | 0 | 35.5µM
COC1CCCCC1NCCc1ccccc1 (stereo unspecified) | 0 | 15.8µM | 0 | 0 | 0
[Cl-].[Cl-].[Hg+2] | - | - | - | 0 | 0
CN(C)c1ccc(/C=C2\C(=O)NC(=O)N(Cc3ccc(F)cc3)C2=O)cc1 | 0 | ? | 0 | 0 | 0
CCCCC/C=C\C/C=C\C/C=C\C/C=C\CCCC(=O)NCCc1ccc(O)c(O)c1 | - | 0 | ? | 0 | 0
[Cd+2].[Cl-].[Cl-] | - | - | 0.794µM | - | 35.5µM
C[C@]12CC[C@@H]3c4cc(O)c(O)cc4CC[C@H]3[C@@H]1CC[C@@H]2O | ? | ? | 0 | 0 | 0
CCCCC/C=C\C/C=C\C/C=C\C/C=C\CCCC(=O)NCC(=O)O | - | 22.4µM! | ? | 0 | 3.55µM!
CCc1ccc(N2C(=O)NC(=O)/C(=C\c3cccn3CCOc3ccc(C(C)C)cc3)C2=O)cc1 | 0 | 0 | 0 | 0 | 25.1µM
CN1CCN(c2ccc(/C=C3\C(=O)NC(=S)N(c4cccc(Br)c4)C3=O)o2)CC1 | 0 | 0 | 0 | 0 | 14.1µM
ClC(Cl)Br | - | - | 0 | - | 0
CC1=C(C(=O)O)N2C(=O)[C@@H](NC(=O)CCCC(=O)O)[C@H]2SC1 | 0 | 0 | 0 | 0 | 0
O=C1NC(=S)N(c2ccc(F)cc2)C(=O)/C1=C\c1ccoc1 | 0 | ? | ? | 0 | 31.6µM
CSc1ncc(/C=C2/C(=O)NC(=O)N(c3ccc(C(C)C)cc3)C2=O)cn1 | 0 | ? | 0 | 0 | 0
O=C1NC(=O)N(Cc2ccccc2)C(=O)/C1=C/c1cnc(-c2ccccc2)nc1 | 0 | 22.4µM | 0 | 0 | 0
CCCOCCN(C(=O)CCl)c1c(CC)cccc1CC | - | - | 0 | 0 | 0
C=C(C)C(=O)OCC1CO1 (stereo unspecified) | - | - | 0 | - | 0
O=[N+]([O-])c1cccc(CN2CC=C(c3ccc(F)cc3)CC2)c1 | 0 | - | 0 | 0 | -
Cc1ccc(N2C(=O)NC(=O)/C(=C\c3ccoc3)C2=O)cc1 | 0 | 0 | ? | 0 | ?
COC(=O)[C@]1(C)CC[C@@]2(C)CC[C@@]3(C)C4=CC=C5C(=CC(=O)C(O)=C5C)[C@@]4(C)CC[C@@]3(C)C2C1 (stereo partly specified) | - | ? | 0 | 0 | 0
SMILES | PKM2 activator | JMJD2E inh | APEX1 inh | BLM helicase inh | RECQ1 inh
C=CCBr | - | - | 0 | - | 0
C[C@@H]1C[C@@H]2[C@H]([C@H]3C=C(COC(=O)c4ccccc4)[C@@H](O)[C@]4(O)[C@@H](O)C(OC(=O)c5ccccc5)=C[C@@]14C3=O)C2(C)C | - | - | 0 | 0 | 0
Cc1ccccc1CN1CCN(c2ccc(Cl)cc2)CC1 | 0 | 22.4µM | 0 | 0 | 0
Cc1c(N=Nc2c(O)[nH]c(=O)[nH]c2=O)c(=O)n(-c2ccccc2)n1C | 0 | 3.55µM | 0 | 0 | 0
CC(=O)OCC1=C(C(=O)[O-])N2C(=O)[C@@H](NC(=O)CCC[C@@H](N)C(=O)[O-])[C@H]2SC1.[Zn+2] | - | 28.2µM | 0 | - | 0
O=C(O)CC1OCC=C2CN3CCC45c6ccccc6NC4C1C2CC35 (stereo unspecified) | 0 | 0 | 0 | 0 | 0
CC(C)c1ccc(N2C(=O)NC(=O)/C(=C/c3cnc(-c4ccccc4)nc3)C2=O)cc1 | 0 | 8.91µM | 0 | 0 | 0
C[C@]12CC[C@@H]3c4ccc(O)c(O)c4CC[C@H]3[C@@H]1CC[C@@H]2O | ? | 1.41µM | 0 | 0 | 0
CC1(C)OC(c2ccccc2)=C/C(=C/C=C2C(=O)NC(=O)NC2=O)O1 | 0 | 0 | 0 | 0 | 25.1µM
Cc1ccc(C=C2C(Cl)=C(Cl)C(Cl)=C2Cl)cc1 | 0 | 0 | 15.8µM | 0 | 10µM
NC(=O)c1ccc(OCC(O)CN2CC=C(c3ccc(F)cc3)CC2)cc1 (stereo unspecified) | - | 0 | 0 | - | 0
CC(=O)Oc1c2c(c(CC=C(C)C)c3c1C(=O)C1=CC4CC5C(C)(C)OC(C/C=C(\C)C(=O)O)(C4=O)[C@]15O3)OC(C)(CCC=C(C)C)C=C2 (stereo partly specified) | - | 0 | 0 | 22.4µM | ?
Cc1ccc(-c2cn3c(=S)[nH]nc3s2)cc1 | 0 | 6.31µM | 0 | 0 | 0
CN1CC[C@@]2(C)c3cc(O)ccc3N(C)[C@@H]12 | - | 6.31µM | 0 | 0 | 0
Cc1cc(/C=C2\C(=O)NC(=O)N(Cc3ccco3)C2=O)c(C)n1-c1ccc(O)cc1 | 0 | 0 | 0 | 25.1µM | 0
CN1CCN(c2ccc(S(C)(=O)=O)cc2[N+](=O)[O-])CC1 | 0 | 0 | 0 | 0 | 0
COCCCNC(=O)c1c(N)n(Cc2ccco2)c2nc3ccccc3nc12 | 25.1µM | ? | 0 | 0 | 0
CCOP(=S)(OCC)Oc1ccc([N+](=O)[O-])cc1 | - | - | 0 | - | 0
CCCSC(=O)Cl | - | - | 0 | - | 0
CC(=O)c1cccc(OCC(O)CN2CC=C(c3ccccc3)CC2)c1 (stereo unspecified) | 0 | 15.8µM | 0 | 0 | 0
CCCCC/C=C\C/C=C\C/C=C\C/C=C\CCCC(=O)N(Cc1ccc(O)c(Cl)c1)Cc1ccc(O)c(Cl)c1 | - | - | 0 | 31.6µM | 0
O=[N+]([O-])/N=C1\NCCN1Cc1ccc(Cl)nc1 | - | - | 0 | - | -
CCCCc1ccc(C(=O)O)nc1 | - | 10µM | 0 | 0 | 0
O=C(O)CC1OCC=C2CN3CCC45C6=CC(=O)C(=O)C([N+](=O)[O-])=C6NC4C1C2CC35 (stereo unspecified) | 0 | 0.0631µM | 0 | ? | ?
CN1CCN(c2ccc([N+](=O)[O-])c3no[n+]([O-])c23)CC1 | 0 | 14.1µM | 0 | 0 | 0
CCCCC(=O)Cl | - | - | 0 | - | 0
O=[N+]([O-])c1cccc(CN2CCN(Cc3ccc(Cl)cc3)CC2)c1 | 0 | 28.2µM | 0 | 0 | 0
ClC(Cl)(Cl)C(Cl)(Cl)Cl | - | - | 0 | - | 0
Oc1cc2c(cc1O)[C@H]1c3ccccc3CNC1CC2 (stereo partly specified) | - | 20µM | 0 | - | 0

Source: PubChem BioAssay (National Center for Advancing Translational Sciences (NCATS))
